# Results filed as inconclusive are left out. Calls of active or inactive are those of the source. How the source made its calls: active means hit-call score of the fitted dose curve at least 0.9, where 1 is the maximum; inconclusive means response in the unintended direction; inactive means score below 0.9.
# Molecular target: human Dual Specificity Styrosine-Phosphorylation-Regulated Kinase 1A (DYRK1a), DYRK1A (gene 1859) (UniProt Q13627)
# Test: NVS_ENZ_hDYRK1a: NovaScreen (NVS) Enzymatic Assay for human Dual Specificity Styrosine-Phosphorylation-Regulated Kinase 1A (DYRK1a)
# Method: NVS_ENZ_hDYRK1a is a biochemical, single-readout assay that uses extracted gene-proteins in a cell-free assay. Measurements were taken 1 hour after chemical dosing in a 96-well plate.NVS_ENZ_hDYRK1a is one of one assay component(s) measured or calculated from the NVS_ENZ_hDYRK1a assay. It is designed to make measurements of enzyme activity, a form of enzyme reporter, as detected with fluorescence intensity signals by Fluorescence and electrophoretic mobility shift technology.Data from the assay component NVS_ENZ_hDYRK1a was analyzed into 1 assay endpoint. This assay endpoint, NVS_ENZ_hDYRK1a, was analyzed in the positive analysis fitting direction relative to DMSO as the negative control and baseline of activity. Using a type of enzyme reporter, loss-of-signal activity can be used to understand changes in the enzymatic activity as they relate to the gene DYRK1A. Furthermore, this assay endpoint can be referred to as a primary readout, because this assay has produced multiple assay endpoints where this one serves a enzymatic activity function. To generalize the intended target to other relatable targets, this assay endpoint is annotated to the kinase intended target family, where the subfamily is dual-specific kinase.
# Binding assays used specific radioligands (tritiated, iodinated) with non-radioactive competitive displacement ligands in agonist or antagonist protocols (as indicated) and various reference compounds and inhibitors to titrate specific binding to receptors and transporters. Most enzyme assays (CYPs, kinases, phosphatases, proteases, HDACs) used recombinant protein and specific substrates (fluorescence mostly, some colorimetric and radioactive) and inhibitors, followed by a biochemical separation of substrate and product. All assays for the biochemical HTS were initially run in duplicate at a single concentration (10 uM for CYP450 assays and 25 uM for all others). […] Each assay was run with positive and negative controls, and concurrent controls on every plate. The follow-up (secondary) screen tested active chemical-pairs in concentration series, as well as a few additional assays not tested in the primary screen, some selected negative inactives, and several cases re-run in the concentration series for confirmatory purposes.
SMILES,outcome,AC50
O=C(O)c1nc(Cl)ccc1Cl,inactive,–
COc1cc(OC)nc(NC(=O)NS(=O)(=O)c2cc(NC=O)ccc2C(=O)N(C)C)n1,inactive,–
N#Cc1c(Cl)c(Cl)c(Cl)c(C#N)c1Cl,inactive,–
CC1=NNC(=O)N(/N=C/c2cccnc2)C1,–,13.5 µM (active)
O=C(Nc1ccccc1)Nc1ccnc(Cl)c1,–,25 µM (active)
Nc1c(Cl)cc([N+](=O)[O-])cc1Cl,–,14.7 µM (active)
CCN(CC)C(=O)SCc1ccc(Cl)cc1,inactive,–
CCCCOC(=O)c1ccccc1C(=O)OCCCC,inactive,–
N#Cc1c[nH]cc1-c1cccc2c1OC(F)(F)O2,inactive,–
O=C(Nc1ccccc1)Nc1cnns1,inactive,–
COP(N)(=O)SC (stereo not drawn),inactive,–
CN(C)[C@@H]1C(=O)C(C(N)=O)=C(O)[C@@]2(O)C(=O)C3=C(O)c4c(O)cccc4[C@@](C)(O)[C@H]3[C@H](O)[C@@H]12,–,16.7 µM (active)
CNC(=O)ON=C(SC)C(=O)N(C)C,inactive,–

# — PubChem BioAssay AID2283234 (EPA ToxCast)
